A short description of assay [1]: qHTS assay to identify small molecule agonists of the sonic hedgehog signaling (Shh) pathway (AID 1259368; calls by dose curve;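 also: NIH/3T3-derived 3T3Gli1-Luc cells carrying a stable Gli1-driven firefly luciferase reporter; series mostly up to about 92 µM; nearly all actives have a fitted effect of over 15% in size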). The essentials:
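A Gli1 transcriptional response element controlled firefly luciferase in 3T3Gli1-Luc cells. Compounds and a positive control were added 4 hr after plating, and cells were incubated a further 24 hr at 37 C before luminescence detection.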
(In qHTS, concentration-response curves come from the screen itself.)

Assay [2] is described as follows: qHTS assay to identify small molecule antagonists of the sonic hedgehog signaling (Shh) pathway (AID 1259369; calls by dose curve; also: nearly all actives have a fitted effect of over 45% in size; also: potency is read from the fitted curve at half-maximal effect). The essentials:
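For antagonist detection, the reporter line received test compounds together with conditioned medium, incubated 24hr at 37 C, 5% CO2, then luminescence was recorded following 30min room-temperature luciferase reagent incubation.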

Assay [3] addresses Estrogen receptor beta (Homo sapiens) (UniProt Q92731). The assay can be described thus: qHTS assay to identify small molecule agonists of the estrogen receptor beta (ER-beta) signaling pathway (AID 1259377; active = well fitted activation curve with a large enough effect in the signal ratio in the repeat runs, not every such curve was filed as active; the % refers to the signal ratio). A digest of the protocol:
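Reporter cells (HEK293T, ER-beta-UAS-bla) receive compounds or DMSO after a 6 hr pre-incubation. They then incubate 16 hr at 37C/5% CO2, and fluorescence from LiveBLAzer B/G substrate is measured after 2 hours at room temperature.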

Assay [4] shares this target. In words: qHTS assay to identify small molecule antagonists of the estrogen receptor beta (ER-beta) signaling pathway (AID 1259378; active = well fitted inhibition curve with a large enough effect in the signal ratio in the repeat runs, not every such curve was filed as active; the % refers to the signal ratio). A digest of the protocol:
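Antagonist mode: compounds added to beta-lactamase reporter HEK293T ER-beta-UAS cells stimulated with E2 (1nM final), 16 hr at 37C. LiveBLAzer B/G FRET substrate, 2 hours room temperature, fluorescence read-out.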

A short description of assay [5]: qHTS assay to identify small molecule agonists of the androgen receptor (AR) signaling pathway in the presence of an antagonist - cell viability counter screen (AID 1259379).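 Also: MDA-kb2 human breast cancer cells carrying an MMTV luciferase reporter; series mostly up to about 92 µM; nearly all actives have a fitted effect of over 25% in size.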 The essentials: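 Seed MDA-kb2 at 3,000 cells/well; incubate 5 hr, 37C, 0% CO2. Add nilutamide to 3.0uM final, then pin compounds at 15 concentrations. Incubate 16 hr. Add CellTiter-Fluor at 15 hr, read fluorescence after 1 hr.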

Assay [6] can be described thus: qHTS assay to identify small molecule agonists of the estrogen receptor beta (ER-beta) signaling pathway - cell viability counter screen (AID 1259380). Also: nearly all actives have a fitted effect of over 30% in size. The essentials:
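CellTiter-Glo read, 30 min RT, same wells as bla assay; cells ER-beta-UAS-bla HEK293T; 16 hr compound, 37C; medium 2% charcoal-stripped FBS.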

Assay [7] in a line: qHTS assay to identify small molecule antagonists of the estrogen receptor beta (ER-beta) signaling pathway - cell viability counter screen (AID 1259382).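 Also: HEK293T cells carrying ER-beta-UAS-bla reporter stimulated with estradiol; series mostly up to about 92 µM; nearly all actives have a fitted effect of over 55% in size.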 The essentials: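 In this multiplexed counter screen, cells were seeded at 2,000 per well in medium with 2% charcoal-stripped FBS and incubated 6 hr before compound and 1nM final E2 were added. Sixteen hours later, ATP-based luminescence reported viability.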

Assay [8] has as its target Estrogen receptor (Homo sapiens) (UniProt P03372). In words: qHTS assay to identify small molecule agonists of the estrogen receptor alpha (ER-alpha) signaling pathway in the presence of an antagonist (AID 1259383; calls by dose curve; also: top concentration of the series differs between compounds; nearly all actives have a fitted effect of over 15% in size). A digest of the protocol: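 Stably transfected VM7Luc4E2 reporter cells, kept 5 days in charcoal-stripped serum, received ICI-182,780 at 10.0nM final before compound addition. Following 22hr incubation at 37C and 5% CO2, luciferase signal was read by luminescence.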

A short description of assay [9]: qHTS assay to identify small molecule agonists or antagonists of the thyroid stimulating hormone receptor (TSHR) signaling pathway - wild type cell line counter screen (AID 1259384; calls by dose curve). A digest of the protocol: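 Counter screen in untransfected Hek293: compounds (15-point titration, triplicate) plus phosphodiesterase inhibitor Ro20-1724 added after 18 h plating; 30 min RT. Intracellular cAMP via competitive d2/cryptate immunoassay, 1 h incubation.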

Assay [10] deals with Thyrotropin receptor (Homo sapiens) (UniProt P16473). The assay can be described thus: qHTS assay to identify small molecule antagonists of the thyroid stimulating hormone receptor (TSHR) signaling pathway (AID 1259385; calls by dose curve; also: nearly all actives have a fitted effect of over 20% in size). A digest of the protocol: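 Antagonist mode: compound-treated TSHR-expressing HEK293 cells were stimulated with 1.5 ng/mL TSH (final) in presence of Ro20-1724 for 30 min at RT. HTRF cAMP detection after 1 h; each compound tested at 15 concentrations, triplicate.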

A short description of assay [11]: qHTS assay to identify small molecule agonists of the estrogen receptor alpha (ER-alpha) signaling pathway in the presence of an antagonist - cell viability counter screen (AID 1259386).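 Also: series mostly up to about 92 µM; cells exposed to compounds for 22 h at 37 °C before the viability read; nearly all actives have a fitted effect of over 30% in size.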 The essentials:
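Viability counter screen using VM7Luc4E2 (full-length ER-alpha, four ERE-luciferase). The cells were treated with compounds alongside ICI-182,780 10.0nM for 22hr, and live-cell protease fluorescence was quantified with CellTiter-Fluor.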

Assay [12] has as its target Progesterone receptor (Homo sapiens) (UniProt P06401). The assay can be described thus: qHTS assay to identify small molecule agonists of the progesterone receptor (PR) signaling pathway (AID 1346784; calls by dose curve; also: nearly all actives have a fitted effect of over 30% in size). The essentials:
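Reporter assay, GripTite PR-UAS-bla HEK 293T cells: 16 hr exposure to DMSO-dissolved compounds at 37C, 5% CO2, in steroid-depleted (2% charcoal-stripped FBS) medium; beta-lactamase measured by FRET fluorescence.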

The target is the same in assay [13]. The assay can be described thus: qHTS assay to identify small molecule antagonists of the progesterone receptor (PR) signaling pathway (AID 1346795; active = well fitted inhibition curve with a large enough effect in the signal ratio in the repeat runs, not every such curve was filed as active; the % refers to the signal ratio). A digest of the protocol: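 Stimulus R5020 at 1 nM final; cells HEK293T PR-UAS-bla; medium with 2% charcoal-stripped FBS; compound exposure 16 hr at 37C, 5% CO2; detection by FRET beta-lactamase substrate, 2 hr, room temperature.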

Assay [14] is described as follows: qHTS assay to identify small molecule antagonists of the progesterone receptor (PR) signaling pathway - cell viability counter screen (AID 1346798). Also: series mostly up to about 92 µM; nearly all actives have a fitted effect of over 50% in size. The essentials: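 In the same plates used for the beta-lactamase readout, cell viability of compound- and R5020-treated PR-UAS-bla HEK293T cells (16 hr, 37C) was assessed by CellTiter-Glo luminescence.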
The nature of assay [15]: qHTS assay to identify small molecule agonists of the progesterone receptor (PR) signaling pathway - cell viability counter screen (AID 1346799; calls by dose curve; also: nearly all actives have a fitted effect of over 45% in size). A digest of the protocol: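 Multiplexed viability read: CellTiter-Glo luminescence, 30 min RT, following LiveBLAzer FRET measurement on PR-UAS-bla HEK293T cells exposed to compounds 16 hr.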
A short description of assay [16]: qHTS assay to identify small molecule antagonists of the TGF-beta/Smad signaling pathway - cell viability counter screen (AID 1346824). Also: nearly all actives have a fitted effect of over 50% in size. A digest of the protocol: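 Cytotoxicity counter-screen run in the same wells as the beta-lactamase Smad reporter read: CellTiter-Glo luminescence after 30 min at room temperature. HEK 293T SBE-bla cells had 5 hr compound exposure at 37 C with TGF-beta1 (0.25 ng/mL stock).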

Assay [17] in a line: qHTS assay to identify small molecule agonists of the TGF-beta/Smad signaling pathway - cell viability counter screen (AID 1346829). Also: top concentration of the series differs between compounds; nearly all actives have a fitted effect of over 45% in size. The essentials:
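Here the cytotoxicity of library compounds is measured in SBE-bla HEK 293T cells treated for 5 hr, using CellTiter-Glo added to wells already read for the beta-lactamase reporter.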

The nature of assay [18]: qHTS assay to identify small molecule agonists of the TGF-beta/Smad signaling pathway (AID 1346859; active = well fitted activation curve with a large enough effect in the signal ratio in the repeat runs, not every such curve was filed as active; the % refers to the signal ratio; also: series mostly up to about 77 µM). A digest of the protocol:
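Screening used HEK 293T SBE-bla cells at 4,000/well. Test agents: 5 hr, 37 C. Detection: FRET substrate, 2 hr RT, then excitation 405 nm with emissions at 460 and 530 nm.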

The target of assay [19] is Androgen receptor (Homo sapiens) (UniProt P10275). The assay can be described thus: qHTS assay to identify small molecule agonists of the androgen receptor (AR) signaling pathway in the presence of an antagonist (AID 1259381; calls by dose curve; also: nearly all actives have a fitted effect of over 15% in size). A digest of the protocol:
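Test compounds at 15 concentrations were incubated for 16hr with MDA-kb2 reporter cells in presence of 3.0uM nilutamide (final). Signal: ONE-Glo luciferase luminescence.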

Assay [20] addresses Thyrotropin-releasing hormone receptor (Homo sapiens) (UniProt P34981). In words: qHTS assay to identify small molecule antagonists of the thyrotropin-releasing hormone receptor (TRHR) signaling pathway (AID 1346877; active = well fitted inhibition curve with a large enough effect in the repeat runs, not every such curve was filed as active; also: series mostly up to about 51 µM). The essentials: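 Following an 18 h incubation at 37 °C and a 2 h calcium dye load, TRHR-HEK293 cells were exposed to compound (5 min, room temperature) and challenged with TRH, 1 nM final.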

Inconclusive results are not listed. Active and inactive are the calls of the source. Unless noted, calls follow the shape of the dose curve; as a rule, active = well fitted curve in the direction sought with a large enough effect in the repeat runs; inconclusive = weak or mixed curves; inactive = no such curve, though single readings can be large; an effect the other way counts as inactive or inconclusive.

Thyrotropin receptor (Homo sapiens), sequence (P16473 whole entry, looked up): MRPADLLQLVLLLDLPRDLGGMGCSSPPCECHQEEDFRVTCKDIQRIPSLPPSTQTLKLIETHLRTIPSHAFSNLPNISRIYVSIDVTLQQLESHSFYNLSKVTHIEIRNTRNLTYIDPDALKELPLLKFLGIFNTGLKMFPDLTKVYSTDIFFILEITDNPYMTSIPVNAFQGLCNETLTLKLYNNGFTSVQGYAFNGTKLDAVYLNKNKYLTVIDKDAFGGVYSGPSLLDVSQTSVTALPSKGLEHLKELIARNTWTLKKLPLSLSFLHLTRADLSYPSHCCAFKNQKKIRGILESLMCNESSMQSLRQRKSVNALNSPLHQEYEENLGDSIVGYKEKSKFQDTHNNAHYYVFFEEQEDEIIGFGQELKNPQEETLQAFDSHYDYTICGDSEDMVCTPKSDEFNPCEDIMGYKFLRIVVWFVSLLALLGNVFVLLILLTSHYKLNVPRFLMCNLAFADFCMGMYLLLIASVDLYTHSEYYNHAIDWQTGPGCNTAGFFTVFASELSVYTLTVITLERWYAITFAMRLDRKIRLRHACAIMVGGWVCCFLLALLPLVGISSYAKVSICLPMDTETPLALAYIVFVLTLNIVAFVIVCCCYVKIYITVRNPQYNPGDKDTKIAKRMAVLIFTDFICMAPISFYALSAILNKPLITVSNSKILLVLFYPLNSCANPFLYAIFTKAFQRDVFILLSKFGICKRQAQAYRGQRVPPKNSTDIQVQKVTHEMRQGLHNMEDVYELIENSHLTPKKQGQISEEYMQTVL
Estrogen receptor (Homo sapiens), sequence (P03372 whole entry, looked up): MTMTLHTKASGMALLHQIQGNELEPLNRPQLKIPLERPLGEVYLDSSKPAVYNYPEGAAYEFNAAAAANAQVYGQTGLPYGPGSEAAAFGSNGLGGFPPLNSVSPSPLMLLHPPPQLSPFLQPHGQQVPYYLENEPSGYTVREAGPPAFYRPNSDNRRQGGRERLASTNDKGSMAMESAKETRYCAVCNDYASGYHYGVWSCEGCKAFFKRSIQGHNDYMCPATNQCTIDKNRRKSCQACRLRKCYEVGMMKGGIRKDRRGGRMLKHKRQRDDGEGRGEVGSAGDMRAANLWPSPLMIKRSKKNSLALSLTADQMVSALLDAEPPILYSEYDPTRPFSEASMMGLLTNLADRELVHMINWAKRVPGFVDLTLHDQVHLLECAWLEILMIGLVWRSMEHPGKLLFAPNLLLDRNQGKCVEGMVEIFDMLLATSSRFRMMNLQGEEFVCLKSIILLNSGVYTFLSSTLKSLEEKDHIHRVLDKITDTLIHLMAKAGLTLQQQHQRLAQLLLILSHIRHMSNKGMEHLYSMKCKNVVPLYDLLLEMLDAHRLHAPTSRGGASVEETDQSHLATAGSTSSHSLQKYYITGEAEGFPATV
Thyrotropin-releasing hormone receptor (Homo sapiens), sequence (P34981 whole entry, looked up): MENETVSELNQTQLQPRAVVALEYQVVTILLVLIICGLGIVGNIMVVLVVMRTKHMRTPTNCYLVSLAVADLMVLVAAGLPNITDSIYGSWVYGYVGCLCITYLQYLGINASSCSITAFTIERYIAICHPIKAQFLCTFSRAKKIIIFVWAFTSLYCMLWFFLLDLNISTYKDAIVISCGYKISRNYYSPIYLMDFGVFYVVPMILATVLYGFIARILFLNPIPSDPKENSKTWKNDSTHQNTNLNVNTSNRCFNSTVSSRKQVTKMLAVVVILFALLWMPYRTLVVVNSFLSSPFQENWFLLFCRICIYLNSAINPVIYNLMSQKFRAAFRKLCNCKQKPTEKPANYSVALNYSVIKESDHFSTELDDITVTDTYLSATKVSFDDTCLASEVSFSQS
Androgen receptor (Homo sapiens), sequence (P10275 whole entry, looked up): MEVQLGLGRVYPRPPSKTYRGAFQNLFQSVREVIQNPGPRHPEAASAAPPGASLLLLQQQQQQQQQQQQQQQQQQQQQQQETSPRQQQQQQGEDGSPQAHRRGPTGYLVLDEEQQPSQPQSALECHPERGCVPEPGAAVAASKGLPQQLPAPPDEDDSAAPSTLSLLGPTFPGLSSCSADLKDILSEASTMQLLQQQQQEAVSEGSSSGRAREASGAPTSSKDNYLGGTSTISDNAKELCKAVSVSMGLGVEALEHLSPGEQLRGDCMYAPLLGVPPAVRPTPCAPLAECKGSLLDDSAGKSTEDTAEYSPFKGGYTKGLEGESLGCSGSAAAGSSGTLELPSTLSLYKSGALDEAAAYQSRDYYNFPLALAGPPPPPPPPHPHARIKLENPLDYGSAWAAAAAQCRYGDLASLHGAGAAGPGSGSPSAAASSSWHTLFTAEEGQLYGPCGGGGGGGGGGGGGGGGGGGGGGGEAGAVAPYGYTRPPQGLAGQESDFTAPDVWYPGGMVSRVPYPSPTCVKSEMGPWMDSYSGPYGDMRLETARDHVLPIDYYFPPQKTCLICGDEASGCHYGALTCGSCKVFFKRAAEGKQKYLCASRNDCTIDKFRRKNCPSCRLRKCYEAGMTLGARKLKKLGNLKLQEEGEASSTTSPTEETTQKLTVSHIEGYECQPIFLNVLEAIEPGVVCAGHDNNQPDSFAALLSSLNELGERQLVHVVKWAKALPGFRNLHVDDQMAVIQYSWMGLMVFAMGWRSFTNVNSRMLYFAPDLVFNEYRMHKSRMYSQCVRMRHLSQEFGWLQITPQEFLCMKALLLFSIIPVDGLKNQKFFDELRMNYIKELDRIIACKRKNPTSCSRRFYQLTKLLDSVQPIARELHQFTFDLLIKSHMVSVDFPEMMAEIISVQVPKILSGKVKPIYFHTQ
Estrogen receptor beta (Homo sapiens), sequence (Q92731 whole entry, looked up): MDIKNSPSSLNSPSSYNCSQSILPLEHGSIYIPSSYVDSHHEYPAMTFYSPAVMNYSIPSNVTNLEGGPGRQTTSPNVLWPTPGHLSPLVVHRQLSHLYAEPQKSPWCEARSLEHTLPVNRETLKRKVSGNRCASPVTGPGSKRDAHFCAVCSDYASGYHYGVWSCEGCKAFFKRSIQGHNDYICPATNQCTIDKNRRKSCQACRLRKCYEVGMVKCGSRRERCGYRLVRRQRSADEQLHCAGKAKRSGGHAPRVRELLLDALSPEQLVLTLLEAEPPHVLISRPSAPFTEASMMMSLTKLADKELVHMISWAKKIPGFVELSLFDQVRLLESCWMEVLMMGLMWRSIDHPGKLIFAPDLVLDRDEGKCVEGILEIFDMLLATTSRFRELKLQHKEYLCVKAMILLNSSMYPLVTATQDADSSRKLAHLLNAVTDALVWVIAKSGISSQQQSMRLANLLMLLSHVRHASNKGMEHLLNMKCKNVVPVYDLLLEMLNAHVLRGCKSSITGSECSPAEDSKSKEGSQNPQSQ
Progesterone receptor (Homo sapiens), sequence (P06401 whole entry, looked up): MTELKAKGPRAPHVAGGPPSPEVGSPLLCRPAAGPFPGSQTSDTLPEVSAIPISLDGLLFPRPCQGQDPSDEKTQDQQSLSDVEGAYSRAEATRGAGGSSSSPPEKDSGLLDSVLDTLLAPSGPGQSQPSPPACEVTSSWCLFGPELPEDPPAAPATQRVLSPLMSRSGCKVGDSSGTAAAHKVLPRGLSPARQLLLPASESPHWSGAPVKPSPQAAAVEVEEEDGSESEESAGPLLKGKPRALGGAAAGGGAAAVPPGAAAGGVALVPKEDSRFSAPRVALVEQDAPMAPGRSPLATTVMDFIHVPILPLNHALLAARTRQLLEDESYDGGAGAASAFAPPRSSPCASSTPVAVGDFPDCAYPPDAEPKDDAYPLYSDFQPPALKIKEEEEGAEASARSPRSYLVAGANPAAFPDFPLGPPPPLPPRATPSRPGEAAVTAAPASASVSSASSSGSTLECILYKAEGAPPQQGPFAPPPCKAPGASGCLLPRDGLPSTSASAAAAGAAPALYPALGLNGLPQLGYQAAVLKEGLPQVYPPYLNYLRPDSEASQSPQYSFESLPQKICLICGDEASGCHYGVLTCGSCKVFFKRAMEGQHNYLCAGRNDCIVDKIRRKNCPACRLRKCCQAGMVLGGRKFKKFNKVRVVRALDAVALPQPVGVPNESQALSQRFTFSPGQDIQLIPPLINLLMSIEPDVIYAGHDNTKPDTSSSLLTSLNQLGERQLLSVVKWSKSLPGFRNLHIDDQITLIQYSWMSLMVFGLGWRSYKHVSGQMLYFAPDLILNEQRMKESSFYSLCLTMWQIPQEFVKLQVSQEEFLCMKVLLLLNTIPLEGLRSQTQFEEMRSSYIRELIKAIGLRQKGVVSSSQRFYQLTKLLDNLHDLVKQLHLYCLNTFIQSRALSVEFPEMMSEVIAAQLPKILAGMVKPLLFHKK

Consider `C[C@H](O)C(=O)Nc1c(I)c(C(=O)NC(CO)CO)c(I)c(C(=O)NC(CO)CO)c1I`, for which the Potency result in [1], in [2], in [4], in [5], in [6] and in assay [7] was “inactive” each time. Further, the Potency result in [8], in assay [10], in [12], in assay [13], in assay [14] and in [15] was “inactive” each time. The outcome in assay [3], in [9], in [11], in assay [16], in assay [17] and in assay [18] was inactive.
For `CC1=CCC2C(C1)C2(C)C` (stereo not drawn), the Potency result in assay [1], in assay [4], in assay [5], in assay [6], in assay [19] and in assay [7] was “inactive” throughout. In addition, the Potency entry in [8], in assay [10], in [12], in assay [13] and in assay [14] was “inactive” each time. In addition, the Potency in assay [2] is 17.2 µM (active). Moreover, the compound was classed as inactive in [3], in assay [11], in assay [16], in [17], in [18] and in assay [20].
For `Cc1nccn1CC1CCc2c(c3ccccc3n2C)C1=O` (stereo not drawn), the Potency result in assay [1], in [2], in assay [4], in assay [5], in assay [6] and in [7] was “inactive” each time. Further, the Potency result in [8], in [12], in [13], in assay [14] and in [15] was “inactive” throughout. In addition, the call in assay [3], in assay [9], in assay [11], in [17], in assay [18] and in assay [20] was inactive.
For `OCCN1C[C@H](O)[C@@H](O)[C@H](O)[C@H]1CO`, the Potency result in assay [1], in [2], in [4], in assay [5], in [6] and in [19] was “inactive” each time. In addition, the Potency entry in assay [7], in [8], in assay [10], in assay [12], in assay [13] and in [14] was “inactive” in each case. In addition, the outcome in [3], in assay [9], in assay [11], in assay [16], in [17] and in [18] was inactive. In assay [20], the call was inactive.
Regarding `NS(=O)(=O)c1cc2c(cc1C(F)(F)F)NC(Cc1ccccc1)NS2(=O)=O` (stereo not drawn), the Potency result in assay [1], in [2], in [4], in assay [5], in assay [6] and in [19] was “inactive” each time. For the same compound, the Potency entry in assay [10], in assay [12], in assay [13] and in assay [14] was “inactive” in each case. In addition, the compound was classed as inactive in assay [3], in assay [9], in [11], in [16], in [17] and in assay [18]. For the same compound, the result in assay [20] was inactive.
As for `CCCCOCC(C)OCC(C)O` (stereo not drawn), the Potency entry in [1], in assay [2], in [4], in [5], in [6] and in [7] was “inactive” throughout. For the same compound, the Potency result in assay [8], in [12], in assay [13], in [14] and in [15] was “inactive” each time. In addition, the result in [3], in [11], in [16], in assay [17], in assay [18] and in assay [20] was inactive.
On to `COC(=O)c1ccc(C(=O)OC)c(C(=O)OC)c1`, for which the Potency result in [1], in [2], in assay [4], in [5], in assay [6] and in [7] was “inactive” in each case. The Potency entry in [8], in assay [10] and in assay [14] was “inactive” throughout. Also, the compound was classed as inactive in [3], in assay [9], in [11], in assay [16], in [17] and in assay [18].
`COCCOC(=O)CC#N`: the Potency result in assay [1], in assay [2], in assay [4], in assay [5], in assay [6] and in assay [7] was “inactive” throughout. The Potency result in [8], in assay [10], in assay [12], in [13] and in assay [14] was “inactive” each time. Further, the compound was called inactive in assay [3], in [9], in [11], in assay [16], in assay [18] and in [20].

Values taken from PubChem BioAssay (Tox21).
